Structures are written as SMILES. About 7,300 (2%) of roughly 360,000 compounds were called active. The full list was thinned out, with actives kept by preference. Unmarked numbers belong to inactive results. Rule as the data show it: active = inhibition above about 50%; inactive = the rest.

By inhibition is commonly meant the change of the read-out against control, counted positive when it falls.

This assay is described as follows: inhibitors of TWEAK-Fn14 signaling, primary screen, luciferase reporter cells, uHTS (AID 1159606). The following applies: TWEAK-stimulated Fn14 reporter cells, luciferase luminescence, 8 h; at 10 µM; hits give high values. (A reporter such as luciferase makes a cellular process visible.)
As for `CCC(C)NCC(=O)Nc1ccc([N+](=O)[O-])cc1C(=O)Nc1ccccc1F` (centres undefined), the inhibition was 3.23%. The same measure for `CC(C(=O)O)n1cnc2sc3c(c2c1=O)CCCC3` (centres undefined): -20.1%. As for `O=C(Nc1nnc(C2CC2)s1)c1ccccn1`, the inhibition is 65.5% (active). With `Cc1cc(C)n2nc(C(=O)Nc3cccc(S(=O)(=O)N4CCOCC4)c3)nc2n1` the figure was -5.76%. The same measure for `CCOc1ccc(NC(=S)N2CCC(NC(=O)c3ccccc3)CC2)cc1`: -4.25%; for `CCC(C)NC(=O)CN(C1CCCCC1)S(C)(=O)=O` (centres undefined): 5.8%; for `CC1(C)C2CCC1(C)C(OC(=O)c1ccc(O)cc1)C2` (centres undefined): 16.2%.

On to `COc1ccc(Cl)cc1NC(=O)COC(=O)C(CC(C)C)N1C(=O)C2CC=CCC2C1=O` (centres undefined), for which the inhibition is -4.03%. In the case of `Cc1ccc2c(c1)N(CC(=O)N1CCC(O)CC1)C(=O)CO2`, the inhibition is 33.3%. With `C=CCN1CCN(C(=O)CCCc2ccccc2)CC1`, the inhibition was 86.5% (active). With `Cc1cc([N+](=O)[O-])nn1CC(=O)Nc1ccc(Cc2ccncc2)cc1` the figure was 8.17%; with `CCCCOC(=O)Nc1sc2nc(C)cc(C)c2c1-n1cccc1`, 0.84%; with `O=S1(=O)C[C@@H](N2CCN(CCO)CC2)[C@H](COCc2ccccc2)N1`, 7.64%.

Turning to `OC[C@@H]1CN(Cc2ccc(F)cc2)C[C@H](n2cnc3c(NC4CCCC4)ncnc32)O1`, the inhibition was 0.72%. The same measure for `COc1ccccc1-n1nnnc1S(=O)(=O)Cc1ccc(Cl)cc1`: 102% (active); for `CCOC(=O)[C@]12CCC=C1N(Cc1cccc3ccccc13)C(=O)[C@H](CC(=O)NCc1cccc(C(F)(F)F)c1)C2`: 13.4%. The same measure for `Cc1cccc(-n2c(=O)c3c(C)c(C)sc3n(CC(N)=O)c2=O)c1`: 21.1%; for `COc1ccc(NC(=O)CN2C(=O)NC(C)(c3ccccc3)C2=O)cn1` (centres undefined): -0.71%; for `COc1ccc(C2NC(=S)NC3=C2CCc2ccccc23)cc1OC` (centres undefined): 9.33%.

As to `Cc1ccc(CCN2CC(C(=O)O)CC2=O)cc1` (centres undefined), the inhibition is -5.87%. Turning to `Clc1ccc(-c2nnc(SCc3nc4ccccc4s3)o2)cc1`, the inhibition is -3.77%.

On to `COc1cc([N+](=O)[O-])ccc1NC(=S)N1CCN(c2ccccn2)CC1`, for which the inhibition is -16.1%. The same measure for `Nc1[nH]c(C(=O)c2ccccc2)c(-c2ccc(Br)cc2)c1C(=O)NC1CC1`: -5.57%. For the molecule `O=C(NCCc1ccccn1)c1ccc(COc2ccccc2)o1`, the inhibition is -2.18%. As to `Cc1ccc(C)c(S(=O)(=O)N(C)c2ccc(OC(=O)C3CCN(C(=O)c4ccc(F)cc4)CC3)cc2)c1`, the inhibition is -10.5%. The same measure for `O=c1c2ccccc2ncn1CCc1ccncc1`: -5.08%. The same measure for `C[C@@H]1CC2=C(C(=O)OC(C)(C)O2)[C@@H](C2CC2)O1`: 4.57%.

Take `CC(C)Cn1cc(-c2cncc3nccn23)cn1`: the inhibition was 5.78%.

For the molecule `OCC1(CO)CC2(C1)CC(CO)(CO)C2`, the inhibition was 15.3%.

As to `CCN(CC)C(=O)CCC(=O)Nc1ccc(C(=O)OC)cc1`, the inhibition is 0.79%. On to `COC(=O)c1ccc2nc(C3CCCCC3)c(Cc3cccc(F)c3)n2c1`, for which the inhibition was -20.2%. With `O=C(Nc1ccc(NC(=O)c2cccs2)cn1)c1ccco1`, the inhibition is 57.4% (active). The same measure for `CCOC(=O)c1c(C2CC2)csc1NC(=O)CSCc1c(C)noc1C`: -9.7%; for `CCc1ccc2oc(-c3ccc(N)cc3)nc2c1`: 60.2% (active); for `CNC(=O)c1sc(Nc2ccc(OCc3ccccc3)cc2)nc1C`: 32.3%. As for `Cc1csc(NC(=O)CSc2nc(=O)cc(N)n2-c2ccc(F)cc2)n1`, the inhibition is 27.6%. On to `CCN(CC)C(=O)[C@H]1C[C@H](CC(=O)NCC23CC4CC(CC(C4)C2)C3)C(=O)N2CCc3c([nH]c4cc(CCC(=O)N(C)C)ccc34)[C@]12C`, for which the inhibition is 6.21%. Consider `COc1ccc(OC)c(CN2C(=O)CCC2(C)c2nnnn2Cc2ccccc2)c1` (centres undefined), for which the inhibition is -0.14%. The same measure for `CCOC(=O)[C@]12CCC=C1N(Cc1ccco1)C(=O)[C@H](CC(=O)N1CCSCC1)C2`: 13.3%; for `CCOc1ccc(Nc2nc(Cl)nc(N3CCN(c4ccc(OC)cc4)CC3)n2)cc1`: 1.18%; for `COc1ccc2c(c1)CCC/C2=N\OC(=O)c1ccccc1F`: 36.7%. The same measure for `Cc1ccc(C)c(NC(CC(=O)c2ccccc2)C(=O)OCC(=O)c2cccs2)c1` (centres undefined): -31.8%; for `COc1cc(/C=C/C(=O)OCC(=O)Nc2cccc(Oc3ccccc3)c2)ccc1O`: 14.2%; for `Cc1cccc(N2CCN(C(=O)CCS(=O)(=O)c3ccc4c(c3)NC(=O)C(C)S4)CC2)c1C` (centres undefined): 50.6% (active). As for `COc1cc2c(=O)n(C)c3ccccc3c2cc1OC`, the inhibition is -37.3%. For the molecule `CC(Nc1nc(N2CCCC2)nc2ccccc12)c1ccccc1` (centres undefined), the inhibition was -2.01%. With `COc1ccc(CNC(=O)c2c[nH]c3c(OC)cc(OC)cc3c2=O)cc1` the figure was -46.6%. As to `CN(C)c1ccc2c(=O)[nH][nH]c(=O)c2c1`, the inhibition is -6.35%. With `Nc1ccccc1SC(C[N+](=O)[O-])c1ccccc1` (centres undefined) the figure was 61.3% (active). The same measure for `S=c1[nH]nc(/C=C/c2ccccc2)o1`: 9.4%; for `Cc1ccnc(SCCn2c(N(C)Cc3ccccc3)nc3c2c(=O)n(C)c(=O)n3C)n1`: -11.8%. As for `Cc1ccccc1NC(=O)NC1(C(=O)N2CCCC2)CCCCC1`, the inhibition was -3.42%. With `CCCOc1ccccc1-c1nc(SCCC(=O)O)n[nH]1` the figure was -9.1%; with `O=[N+]([O-])c1ccc(Oc2ccc(F)cc2Br)c2ccncc12`, 69.9% (active); with `Cc1ccc(NC(=O)NC(=O)c2ccccc2)cc1F`, -37.5%. The same measure for `CCc1cc(C(=O)Nc2nnc(C3CC3)s2)sc1C`: 7.61%; for `Cc1ccc(Cl)cc1N1CCN(C(=O)c2cccc3c(=O)c(C)c(-c4ccccc4)oc23)CC1`: 40.6%; for `Cn1c(SCC(=O)Nc2ccc(N3CCOCC3)cc2)nnc1C(F)(F)F`: -2.56%. With `CC(NC(=O)CN1CCN(Cc2ccc(Cl)cc2)C1=O)c1ccc2c(c1)OCCO2` (centres undefined), the inhibition is 13.5%. With `COc1ccc(C=C(C#N)C#N)c(CSc2ccccn2)c1` the figure was 9.11%; with `COCCc1nn2c(=O)cc(COC(=O)c3cc(OC)c(OC)c(OC)c3)nc2s1`, 2.03%; with `Cc1nn(-c2ccccc2)c(C)c1NC(=O)COc1ccc(Cl)cc1Cl`, 86.4% (active). As for `COCc1c(N)c(C)nc(Cl)c1C#N`, the inhibition was 12.4%.

Turning to `CC(C)C(=O)N1CCC2(CC1)Oc1ccc(F)cc1C(=O)C21CC(c2ccccc2)=NO1` (centres undefined), the inhibition is -32.9%. With `O=C(Nc1ccc(Cl)cc1)Nc1ccc(C(=O)N2CCOCC2)cc1` the figure was 79% (active). Take `CCc1ccccc1NC(=O)c1cc(-c2ccc3c(c2)OCO3)on1`: the inhibition was -6.05%. With `COc1cc(CC(=O)Nc2nc(-c3ccc(F)c(F)c3)cs2)cc(OC)c1OC` the figure was 60.3% (active); with `Nc1[nH]c(C(=O)c2ccccc2)c(-c2ccncc2)c1C(=O)NCc1cccc2ccccc12`, 36%. Take `O=C(CCc1ccccc1)Nc1cccc(-c2nnc(-c3ccco3)o2)c1`: the inhibition is 52.6% (active). In the case of `Cc1ccc2occ(/C=N/NC(=O)c3ccccc3C)c(=O)c2c1`, the inhibition was 70.5% (active). With `CC1CN(C(=O)CCC(=O)NCCCN2CCC(Cc3ccccc3)CC2)c2cc(Cl)ccc2O1` (centres undefined) the figure was -12.8%; with `COc1cccc(-n2c(SCC(=O)NC3CCS(=O)(=O)C3)nc3ccccc3c2=O)c1` (centres undefined), 6.23%; with `COc1ccccc1CN1CCNC(=O)C1CC(=O)N(C)CC1CCOCC1` (centres undefined), 1.59%.

As for `Cc1ccc(S(=O)(=O)n2oc(=O)c(C3CCCCC3)c2N)cc1`, the inhibition was 2.92%. `CCc1ccccc1OCC(=O)Nc1nnc(C2CC2)s1`: the inhibition was -23.1%. On to `CCOc1ccc(NS(=O)(=O)c2ccc(C(=O)NC3CCN(Cc4ccccc4)CC3)cc2)cc1`, for which the inhibition was 10.7%. The same measure for `COc1ccc(NC(=S)SC)cc1OC`: 68.3% (active). `O=C(CCN1CCc2ccccc2C(O)(c2ccccc2)C1)c1ccc2c(c1)OCCO2` (centres undefined): the inhibition was 60.1% (active). Take `CC1(C(=O)Nc2cccc3cccnc23)CCN1C(=O)CCC1CCCC1` (centres undefined): the inhibition is 8.06%. With `CCOc1c(Nc2cccc(Cl)c2)c(=O)c1=O` the figure was 6.24%; with `Cc1ccc(C)c(NC(=O)CN(C)C(=O)c2ccc3ncsc3c2)c1`, 1.46%. With `Cc1onc(-c2ccccc2)c1-c1nnc(COC(=O)c2ccc(N(C)C)cc2)o1`, the inhibition was 54.4% (active).

For the molecule `COc1ccc(-c2cc3nc(NCCOc4ccccc4)ccn3n2)cc1`, the inhibition is 5.16%. The same measure for `CCCCNC(=O)C[C@@H]1C[C@@]2(C(=O)OCC)CCC=C2N(Cc2ccco2)C1=O`: 11%; for `COc1ccccc1Cc1c(-c2ccc(Cl)cc2)nc2c3ccccc3ccn12`: -9.82%; for `Cc1nnc(NC(=O)CSc2nccn2-c2cccc(C)c2C)s1`: 12.7%. As to `CCOC(=O)C1(CC2CCCCO2)CCN(Cc2nc(-c3cccs3)oc2C)CC1` (centres undefined), the inhibition was -0.53%. With `NC(=NC(=O)c1ccccc1)N1CCOCC1` the figure was -6.39%. Consider `COC(=O)[C@]12CCCCC=C1N(CCC1=CCCCC1)C(=O)[C@H](CC(=O)NCC1CCCCC1)C2`, for which the inhibition is 9.77%.

(Values after PubChem BioAssay AID1159606 (Sanford-Burnham Center for Chemical Genomics, 2016).)
